Compounds with a hit are over-represented: about 4.6% of the library has one in this group of screens.
ABHD5-PLIN5 inh – inhibitors of human ABHD5-perilipin-5 interaction. Q00G26+Q8WTS1. inhibition, % at 4 µM. AID 602281. hit rate 0.78% among 360,000. Split G. princeps luciferase complementation, luminescence, 4 h;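 active = inhibition above the mean inhibition across every tested compound plus 3 SD, cut at about 22% in these data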;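 note: 0% = DMSO only wells and the 100% control is not disclosed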
CF NFkB block – blocks PAF-induced NF-kB reporter in cystic fibrosis cells | hit rate 0.86% among 360,000 | AID 588850 | KKLEB NF-kB-GFP reporter, GFP fluorescence overnight | inhibition, % at 5 µM;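 active = at least 50% inhibition at 5 µM, scaled per plate between neutral and stimulator controls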;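 note: PAF is a Pseudomonas aeruginosa culture filtrate used as stimulus; plate controls were PAF-stimulated DMSO wells for no effect and unstimulated DMSO wells for full effect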
Mdm2 MdmX PPI – human Mdm2/MdmX binding inhibition | O15151+Q00987 | SaOS-2 split-luciferase Mdm2/MdmX complementation, luminescence | inhibition, % at 8 µM | hit rate 3% among 330,000 | AID 485346;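 active = inhibition of at least 50% at 8 µM in the primary screen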
Target sequence (O15151 whole entry, looked up): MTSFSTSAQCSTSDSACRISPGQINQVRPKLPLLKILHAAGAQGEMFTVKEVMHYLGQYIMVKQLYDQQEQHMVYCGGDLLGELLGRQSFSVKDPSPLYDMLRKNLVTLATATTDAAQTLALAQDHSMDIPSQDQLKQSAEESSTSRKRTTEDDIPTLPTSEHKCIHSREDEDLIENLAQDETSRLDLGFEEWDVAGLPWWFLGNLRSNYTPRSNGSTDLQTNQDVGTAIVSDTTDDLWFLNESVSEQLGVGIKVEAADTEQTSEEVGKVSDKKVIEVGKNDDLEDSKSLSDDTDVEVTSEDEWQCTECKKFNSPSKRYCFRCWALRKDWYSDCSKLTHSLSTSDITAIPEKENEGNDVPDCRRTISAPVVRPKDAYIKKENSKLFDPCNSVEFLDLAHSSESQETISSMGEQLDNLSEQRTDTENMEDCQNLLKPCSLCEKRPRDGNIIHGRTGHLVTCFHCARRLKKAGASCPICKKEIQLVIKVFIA
Target sequence (Q00987 whole entry, looked up): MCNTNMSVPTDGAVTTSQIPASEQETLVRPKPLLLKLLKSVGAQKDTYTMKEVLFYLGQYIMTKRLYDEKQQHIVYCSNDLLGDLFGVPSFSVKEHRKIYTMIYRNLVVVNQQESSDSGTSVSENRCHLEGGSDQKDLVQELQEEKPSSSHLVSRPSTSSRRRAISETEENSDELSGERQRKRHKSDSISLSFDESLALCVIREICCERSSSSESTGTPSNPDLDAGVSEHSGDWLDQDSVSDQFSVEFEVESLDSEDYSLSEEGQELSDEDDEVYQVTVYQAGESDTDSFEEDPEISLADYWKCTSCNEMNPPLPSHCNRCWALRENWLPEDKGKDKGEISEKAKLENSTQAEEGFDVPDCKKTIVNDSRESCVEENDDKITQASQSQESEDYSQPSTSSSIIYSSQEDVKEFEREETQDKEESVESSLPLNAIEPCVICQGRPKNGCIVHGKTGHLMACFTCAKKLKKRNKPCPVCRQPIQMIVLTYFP
KKLEB tox – CF airway cell cytotoxicity counter-screen; AID 602141; activity change (cytotoxicity), % at 5 µM; KKLEB CF airway cells viability, ATPlite luminescence, overnight; hits give low values; cells stimulated with P. aeruginosa culture filtrate; hit rate 0.36% among 360,000;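 active = corrected activity change at or below -50% at 5 µM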
Peg3 prom inh-1 – reduces Peg3 promoter-driven luciferase expression in HeLa. HeLa PEG-Prom luciferase reporter, luminescence, overnight. inhibition, % at 20 µM. hit rate 1.7% among 360,000. AID 588405;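 active = inhibition of at least 50% at 20 µM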
HIF-2a inh – inhibitors of HIF-2a; inhibition, % at 18.8 µM; hit rate 0.72% among 360,000; 786-0 RCC cells HIF-2a reporter, luciferase luminescence, overnight; AID 624352;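 active = inhibition of the luminescence signal of 40% or more relative to plate controls, in a single-dose primary screen at 18.75 µM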
Mdm2 MdmX conf – confirmation of human Mdm2/MdmX interaction inhibitors; inhibition, % at 8 µM; shares compounds with Mdm2 MdmX PPI; AID 489028; hit rate 55% among 10,000; Mdm2-MdmX binding, luminescent assay
FLuc counter – full-length luciferase inhibition in Mdm2/MdmX counter-screen; hit rate 77% among 6,200; AID 504607; SaOS-2 full-length luciferase counterscreen, luminescence; shares compounds with Mdm2 MdmX PPI; inhibition, % at 8 µM;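 active = mean inhibition at 8 µM reaching about 37%, which flags the compound as non-specific, limit read from the data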;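 note: p53-null SaOS-2 cells with luciferase driven by a doxycycline-inducible promoter; compound on cells about two nights before reading with doxycycline added after day one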
Peg3 prom inh-2 – confirmation of Peg3 promoter inhibitors; shares compounds with Peg3 prom inh-1; HeLa PEG-Prom luciferase reporter, luminescence, overnight; inhibition, % at 20 µM; hit rate 84% among 1,300; AID 602417;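 active = at 20 µM dose, 40% or more inhibition averaged across four replicates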
CF NFkB conf – CF NF-kB inhibition confirmation, single concentration | shares compounds with CF NFkB block | KKLEB CF airway cells, PAF-induced NF-kB-GFP fluorescence, overnight | inhibition, % at 5 µM | hit rate 64% among 1,300;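 note: stimulus PAF is a Pseudomonas aeruginosa filtrate and not platelet activating factor; plate controls were DMSO wells with stimulus for no effect and unstimulated DMSO wells for full effect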
The depositor's hits bear a star; nt = no result shown. Cut-off read from the data, not from the text of the source, unless noted: active = inhibition above about 40%; inactive = the rest.

SMILES | ABHD5-PLIN5 inh | CF NFkB block | Mdm2 MdmX PPI | KKLEB tox | Peg3 prom inh-1 | HIF-2a inh | Mdm2 MdmX conf | FLuc counter | CF NFkB conf | others
COc1cccc(-c2nnc3sc(C4CCCCC4)nn23)c1 | -2.4 | 85.9* | 85.3* | 3.8 | -27.3 | -74.9 | 77.8* | 25.0 | 96.4*
CC(C)C[C@@H]1NC(=O)[C@H](Cc2ccccc2)N(C)C(=O)[C@H](C)NC(=O)c2ccccc2NC(=O)[C@H](Cc2ccc(O)cc2)N(C)C1=O | 2.0 | 82.1* | 74.9* | -23.6 | 51.9* | -7.6 | 57.1* | 71.1* | 94.2*
CCOC(=O)Oc1c(OC)cc(C(=O)O[C@@H]2C[C@@H]3CN4CCc5c([nH]c6cc(OC)ccc56)[C@H]4C[C@@H]3[C@H](C(=O)OC)[C@H]2OC)cc1OC | -0.9 | 77.4* | 87.7* | 10.8 | 25.6 | 15.4 | 57.5* | 49.0* | 87.1*
COc1c(/C=N/Nc2ccc([N+](=O)[O-])cc2[N+](=O)[O-])c(C)nn1-c1ccccc1 | -4.8 | 59.9* | 54.1* | -38.2 | 16.2 | 3.9 | 13.6 | nt | 41.0*
NC(=S)N1OC[C@@H]2COc3ccc4ccccc4c3[C@@H]21 | -2.7 | 72.2* | 69.5* | -36.3 | -64.2 | 11.5 | 52.9* | 46.3* | 54.9*
O=C(CCS(=O)(=O)c1ccccc1)N(CCCN1CCOCC1)c1nc2ccccc2s1 | -2.9 | 72.8* | 78.2* | -21.5 | 107.9* | -141.4 | 43.0* | 74.2* | 54.9*
CN(C)Cc1c(C(=O)N/N=C/c2cccc3ccccc23)nnn1-c1nonc1N | 5.3 | 23.2 | 39.8 | 4.7 | 1.0 | 4.2 | nt | nt | nt
O=C1C(=C2SCCCS2)CC/C1=C\c1ccc(F)cc1 | 5.6 | -10.6 | 82.1* | -78.0* | 85.7* | 64.8* | 81.0* | 25.5 | nt | Peg3 prom inh-2=42.9*
Clc1ccc(CSc2nnc(-c3ccccn3)n2Cc2cccs2)cc1Cl | -8.7 | 0.3 | nt | 11.4 | 16.4 | -7.7 | nt | nt | nt
COC(=O)[C@@]12C[C@@H](CC(=O)N3CCOCC3)C(=O)N(Cc3cccc4ccccc34)C1=CCC(C)(C)C2 | 7.7 | nt | nt | nt | nt | 9.6 | nt | nt | nt
Cc1ccnc(NC(=O)Cc2ccc(-c3ccccc3)cc2)c1 | 1.0 | 61.9* | 90.7* | -17.0 | 97.8* | -431.0 | 94.0* | 144.8* | 57.7*
Cc1ccccc1-c1nc(CN2CCC(C(=O)NC3CCN(Cc4ccccc4)CC3)CC2)c(C)o1 | -0.6 | 20.4 | 98.7* | -7.7 | 56.5* | 1.7 | 58.2* | 75.5* | nt | Peg3 prom inh-2=-6.5
O=C1C=C(NCc2ccc(Cl)cc2)CC(c2ccco2)C1 (stereo not drawn) | -3.3 | -17.2 | -23.8 | 8.7 | 17.8 | 7.0 | nt | nt | nt
COc1ccc(Cl)cc1C(=O)NNC(=O)c1cc2ccccc2o1 | 6.5 | -21.4 | 14.4 | 8.1 | -35.1 | -53.0 | nt | nt | nt
Cc1ccc(NS(=O)(=O)c2ccc(-c3cnc(C4CC4)o3)cc2)c(C)c1 | -12.9 | 65.1* | 76.9* | -13.4 | -9.7 | 12.0 | 55.5* | 95.4* | 65.1*
O=C(NC(=S)Nc1ccc(CN2CCOCC2)cc1)c1ccc([N+](=O)[O-])cc1 | -8.2 | -8.7 | -8.9 | 3.9 | 11.7 | 15.4 | nt | nt | nt
COc1ccccc1NS(=O)(=O)c1ccc(-c2cnc(C3CC3)o2)cc1 | 2.7 | 54.1* | 69.8* | -26.5 | 2.8 | 21.7 | 63.9* | 80.5* | 70.5*
CCOC(=O)/C(=N\O)C1=NC(C)(C)Cc2ccccc21 | 0.0 | 15.4 | 20.8 | 6.3 | 10.6 | 10.2 | nt | nt | nt
C=C1C(=O)O[C@@H]2[C@H]3O[C@]3(C)CC/C=C(\C)CC[C@@H]12 | 5.2 | 69.0* | 67.6* | 23.4 | 49.4 | 19.4 | 53.7* | 62.2* | 77.2*
Cc1ccc2nc(/C(C#N)=C/c3ccc(-c4ccccc4C(=O)O)o3)[nH]c2c1 | -3.2 | 11.5 | -19.1 | -8.9 | 4.4 | 6.2 | nt | nt | nt
COc1cc(C)c(CN2CCN(S(=O)(=O)c3ccc(Cl)s3)CC2)cc1OC | 0.6 | 0.5 | 2.2 | 15.0 | 3.6 | 5.0 | nt | nt | nt
COc1ccc(-c2csc(C(O)c3ccc(F)cc3)n2)cc1OC (stereo not drawn) | 3.4 | 8.7 | nt | 1.2 | -5.5 | -15.6 | nt | nt | nt
COc1ccc(Cc2nnc(SCc3ccc([N+](=O)[O-])cc3)o2)cc1 | -1.5 | 65.4* | 60.2* | 0.2 | 6.9 | 19.6 | 61.2* | 28.9 | 85.9*
COc1ccc(-c2c([C@H]3[C@H]4C=CC[C@@H](C)[C@@H]4C(=O)N3Cc3ccccc3)ccc3ccccc23)cc1OC | 6.8 | 62.2* | 71.0* | -23.7 | -1.8 | 14.6 | 19.9 | nt | 45.6*
Cc1ccc(-c2nc(CSCC(=O)N3CCCC3)c(C)o2)cc1 | -2.7 | -0.4 | 13.8 | 14.1 | -15.8 | -38.3 | nt | nt | nt
SMILES | ABHD5-PLIN5 inh | CF NFkB block | Mdm2 MdmX PPI | KKLEB tox | Peg3 prom inh-1 | HIF-2a inh | Mdm2 MdmX conf | FLuc counter | CF NFkB conf | others
CC(=O)c1cccc(N(C(=O)CNC(=O)c2ccco2)C(C(=O)NC2CCCC2)c2ccco2)c1 (stereo not drawn) | 1.1 | -1.2 | 9.8 | 3.6 | -0.1 | 14.4 | nt | nt | nt
CC(C)CC(=O)Nc1ccc(Oc2ccc3c(c2)C(=O)NC3=O)cc1 | 0.2 | 6.1 | 10.2 | 0.5 | 2.8 | 11.9 | nt | nt | nt
COc1ccccc1C(=O)Nc1ccccc1SC(=O)c1ccccc1OC | -50.3 | 51.3* | 62.6* | 2.1 | -92.7 | -98.4 | 39.9 | 90.5* | 39.3
Cc1csc(=O)n1CCC(=O)OCC(=O)N(C)c1c(N)n(Cc2ccccc2)c(=O)[nH]c1=O | -0.2 | 3.9 | nt | -8.3 | -0.6 | 6.6 | nt | nt | nt
CCOC(=O)Cc1nnc2c(Nc3ccc(Cl)cc3)nc3nonc3n12 | -6.4 | 50.7* | 92.5* | -20.9 | 48.6 | 7.2 | 40.4* | 44.4* | 59.3*
Cc1ccc(CN2CC(C(=O)N3CCN(S(=O)(=O)c4c(F)cccc4F)CC3)CC2=O)cc1 (stereo not drawn) | 5.0 | -23.0 | -2.6 | 7.8 | 4.0 | 16.5 | nt | nt | nt
Cc1cccn2c(=O)c3cc(S(=O)(=O)c4ccccc4)c(=N)n(Cc4ccco4)c3nc12 | 13.6 | -18.8 | 27.5 | -5.0 | 2.9 | 10.1 | nt | nt | nt
COc1ccc(C=O)c(OCc2cn(CC(=O)c3ccc(O)cc3)nn2)c1 | -0.4 | -4.3 | nt | 5.7 | 4.2 | 0.8 | nt | nt | nt
O=[N+]([O-])c1cc(S(=O)(=O)NCCN2CCOCC2)ccc1Sc1nnnn1-c1ccccc1 | 12.6 | 73.0* | 65.6* | -3.2 | 42.5 | 10.7 | 49.7* | 20.4 | 19.3
Cc1cccc(N2CCN(C(=O)c3ccc(S(=O)(=O)N(C)c4ccccc4)cc3)CC2)c1C | 3.1 | 53.8* | 67.5* | -31.1 | 34.8 | 11.1 | 58.8* | 61.0* | 43.6*
Cc1cc(C)c2c(N)c(C(=O)Nc3ncc(C)s3)sc2n1 | -6.7 | -4.0 | 78.8* | -69.2* | 101.1* | 86.6* | 81.1* | 54.8* | nt | Peg3 prom inh-2=88.8*

Screening results from PubChem.
